One may read the inhibition as the change of the read-out against control, counted positive when it falls. For orientation: viability means a read-out of living cells in per cent, often relative to untreated cells.

“And” between values parts separate entries of the source, which are not always exact repeats. Identical values can stand only once. For some of these results: Entries with a potency or affinity are not part of this list. The source made the active and inactive calls. Unless noted, no stated cut-off is given here; in the data, active means parasite load remaining mostly below about 12% (no sharp cut-off); inactive means mostly above about 10%.

A short description of test [1]: blockers of polyQ-driven CASP3 activation – cell-based (AID 1583). Conditions: polyglutamine-induced caspase-3 activation, cell assay; stronger effect = higher value;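 tested at 10 µM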.
Test [2] is described as follows: yeast 75Q aggregation reduction – 75Q-TubU reporter (AID 1593). The following applies: Yeast 75Q polyglutamine aggregation reporter.
The nature of test [3]: restoration of touch response, mutant HTT neurons – whole organism, C. elegans mechanosensory neurons, N-terminal huntingtin (AID 1599). Conditions: C. elegans polyQ-huntingtin mechanosensory neurons, stronger effect = higher value.
Test [4] can be described thus: blockers of cytochrome c efflux from mitochondria – biochemical, purified mitochondria (AID 1603).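 Further: mouse liver mitochondria challenged with calcium chloride; signal normalized to the plate average as 100%.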 Conditions: stronger effect = lower value.
A short description of test [5]: polyglutamine aggregate formation blockers (AID 1604). The following applies: polyglutamine-induced protein aggregation inhibition assay; stronger effect = higher value; tested at 2.5 µM.
The nature of test [6]: glutamate transport activators, MN-1 cells, MN-1 cell line (AID 1612).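 Further: tested at 1 µM final; 0% = mean of DMSO vehicle wells on each plate; positive means more glutamate uptake than control and negative means less.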 The following applies: MN-1 motor neuron cells, stronger effect = higher value.
Test [7] is described as follows: GFP-Q80 aggregate reduction, neuronal-like cells, cell-based, NGF-treated PC12, GFPQ80 (AID 1614).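 Further: lower means fewer inclusions and 0 means no inclusions at all.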 The following applies: PC12 NGF-treated GFP-polyQ80 inclusion reduction.
The nature of test [8]: 75Q-TubH aggregate inhibition, S. cerevisiae, yeast (AID 1616). The following applies: S. cerevisiae 75Q-TubH polyglutamine aggregation suppression; stronger effect = higher value.
Test [9] is described as follows: P. berghei load reduction in hepatocytes – cell-based, HepG2, luciferase luminescence, HepG2 viability, primary screen (AID 624349).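 Further: 100% = mean of DMSO negative control wells on the same plate.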 Conditions: P. berghei liver stage in HepG2, luciferase luminescence, concentration not given here; parasite load remaining: stronger effect = lower value; viability: measured here: HepG2 viability without parasites.
Test [10] is described as follows: EMT-state selective cytotoxicity in co-culture – imaging, PC-3E GFP, TEM4-18 mCherry, primary screen (AID 1345086;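 active means compounds killing one labelled cell type while sparing the other, by normalised counts and ratio limits, not self-fluorescent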;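 on all read-outs here: cells exposed to compound for 72 h before imaging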;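 on red/green cell ratio (normalised): normalised mesenchymal count divided by normalised epithelial count so high means epithelial killing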). Conditions: PC-3E GFP / TEM4-18 mCherry co-culture, imaging cell counts, at 1 µM; for red/green cell ratio (normalised): actives lie on both sides, counts scaled to control wells, 1 = unselective.
Test [11] in a line: viability loss with induced miR-34 in A549 – imaging, A549 dox-inducible miR-34, nuclei and caspase counts, primary screen (AID 1347080;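 active means compounds whose cell count with miR-34 switched on is under 0.7 times the count with it off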). Conditions: A549 miR-34 inducible, Hoechst nuclei count, 48 h.
[12] abbreviates: measured here: epithelial PC-3E GFP cell survival.
The mark [13] stands for this setting: measured here: mesenchymal TEM4-18 mCherry cell survival.
Where [14] appears, read: stronger effect = lower value, cell number ratio, induced over uninduced.
Where [15] appears, read: measured here: relative caspase fold change +Dox/-Dox.
Setting [16] is: measured here: total cells with miR-34 induction, stronger effect = lower value.
The mark [17] stands for this setting: measured here: total cells without miR-34 induction.

In the case of `O=C1O[C@@H](CO)[C@H](O)[C@@H](O)[C@@H]1O`, the inhibition in [1] is -15.4%. The same molecule had a score in test [2] of 1.29. In addition, the rescue above control in test [3] was 7.61. In addition, in test [4], the cytochrome c release ratio was determined as 0.98. This molecule also returned an inhibition of aggregation in test [5] of 50.7%. In test [6], the glutamate uptake change is -5.06%. For the same molecule, the inclusion score in test [7] is 2. This molecule yielded an aggregation suppression score in [8] of 1.09. The parasite load remaining in test [9] was 176% (inactive) and 30.6% (inactive). The viability in [9] is 83.8% and 96.7%. The red/green cell ratio (normalised) in test [10] is 1.05 (inactive). The normalised cell number in test [10] (setting [12]) was found to be 0.98; in test [10] (setting [13]), 1.02. Besides, the fold change in [11] (setting [14]) is 0.946 (inactive); in test [11] (setting [15]), 2.61. Also, the cell count in test [11] (setting [16]) was 12000; in [11] (setting [17]), 12600.
With `C[C@]12CCC(=O)C=C1CCC1C2[C@@H](O)C[C@@]2(C)C1CC[C@]2(O)C(=O)COC(=O)CCC(=O)O` (stereo not given in full), in test [1], the inhibition turned out to be 7.51%. In addition, in test [2], the score worked out at 1.55. In [3], this molecule came in with a rescue above control of -3.62. Moreover, the cytochrome c release ratio in test [4] was 1.58. In test [5], this molecule displayed an inhibition of aggregation of 37.2%. The glutamate uptake change in [6] is -0.65%. The inclusion score in test [7] amounted to 2. The molecule also showed an aggregation suppression score in [8] of 1.36. Also, in test [9], the parasite load remaining is 137% (inactive) and 66.7% (inactive). In addition, in test [9], the viability was 78.6% and 93.3%. In test [10], the red/green cell ratio (normalised) was 1.43 (inactive). Also, the normalised cell number was 0.86 in [10] (setting [12]) and 1.23 in test [10] (setting [13]). In addition, the figures for the fold change in test [11] (setting [14]) and in test [11] (setting [15]) were 0.766 (inactive) and 0.842, respectively. Further, the cell count was determined as 7240 in test [11] (setting [16]) and 9450 in test [11] (setting [17]).
`CC1(C)O[C@@H]2CC3C4C[C@H](F)C5=CC(=O)CC[C@]5(C)C4[C@@H](O)C[C@]3(C)[C@]2(C(=O)CO)O1` (stereo not given in full): the inhibition in [1] came out at 6.64%. Besides, the score in test [2] amounted to 1.49. The molecule further returned a rescue above control in [3] of 7.14. For the same molecule, in test [4], the cytochrome c release ratio was found to be 1.08. Also, in test [5], the inhibition of aggregation was 66.7%. In addition, in [6], the glutamate uptake change came to 17%. Further, the inclusion score in test [7] came to 2.5. Also, the aggregation suppression score in test [8] came to 0.898. The parasite load remaining in test [9] is 151% (inactive) and 47.9% (inactive). Further, in [9], the viability was 68.8% and 102%. Besides, the red/green cell ratio (normalised) in [10] is 1.21 (inactive). In addition, the figures for the normalised cell number in [10] (setting [12]) and in test [10] (setting [13]) were 1.17 and 1.42, respectively. For the same molecule, the fold change in [11] (setting [14]) was 0.854 (inactive); in [11] (setting [15]), 2.6. Further, the cell count in test [11] (setting [16]) turned out to be 7720; in test [11] (setting [17]), 9050.
Regarding `CN[C@@H]1C(OC2[C@H](O[C@H]3[C@H](O)[C@@H](O)[C@H](N=C(N)N)[C@@H](O)[C@@H]3N=C(N)N)OC(C)[C@]2(O)CO)OC(CO)C(O)C1O` (stereo not given in full), the inhibition in test [1] is -7.45%. Also, in test [2], the score was found to be 1.24. Also, the rescue above control in test [3] came out at 1.04. For the same molecule, the cytochrome c release ratio in test [4] was determined as 0.93. Further, in test [5], the inhibition of aggregation is 82.2%. In test [6], the glutamate uptake change was -1.61%. In [7], this molecule came in with an inclusion score of 2. This molecule also registered an aggregation suppression score in test [8] of 1.17. Moreover, in test [9], the parasite load remaining is 87.5% (inactive) and 63.1% (inactive). Besides, the viability in [9] is 69.8% and 93.3%. The red/green cell ratio (normalised) in test [10] was 1.34 (inactive). Further, the normalised cell number in test [10] (setting [12]) came out at 1.05; in test [10] (setting [13]), 1.41. For the same molecule, the fold change was 0.819 (inactive) in [11] (setting [14]) and 1.34 in test [11] (setting [15]). Moreover, the cell count is 10800 in [11] (setting [16]) and 13200 in test [11] (setting [17]).
In the case of `C[C@]12CCC(=O)C=C1CCC1C2[C@@H](O)C[C@@]2(C)C1CC[C@]2(O)C(=O)CO` (stereo not given in full), the inhibition in test [1] turned out to be 5.24%. In test [2], this molecule displayed a score of 1.39. In addition, in test [3], the rescue above control is -4.34. Moreover, in test [4], the cytochrome c release ratio was 1.36. The same molecule displayed an inhibition of aggregation in test [5] of 63.4%. For the same molecule, the glutamate uptake change in test [6] was found to be 10.6%. This molecule also came in with an inclusion score in [7] of 2. The same molecule gave an aggregation suppression score in test [8] of 1.61. In addition, the parasite load remaining in [9] is 94% (inactive). The viability in test [9] amounted to 99.2%. Further, in [10], the red/green cell ratio (normalised) is 1.04 (inactive). Also, the normalised cell number in [10] (setting [12]) was 1.28; in test [10] (setting [13]) it was 1.34. Besides, the fold change was 0.949 (inactive) in test [11] (setting [14]) and 3.13 in [11] (setting [15]). Moreover, the cell count in test [11] (setting [16]) was determined as 7100; in test [11] (setting [17]), 7490.

Source of the values: PubChem BioAssay.
